Our source for the growth values is PubChem BioAssay (NCI).

The panel holds about 83,000 compounds, 20% with a hit somewhere; the sample as a whole holds those more often.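 Note: values are percent growth. 100 is the growth of untreated cells, values between 100 and 0 indicate rising inhibition; between -100 and 0 indicates cell death.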 The source made the active and inactive calls.

The test system of the assay is HT29 colon. Briefly: NCI-60 one-dose screen, 48 h (100 = growth as untreated, 0 = no growth, -100 = all killed). To be noted: 10 µM unless noted. The procedure:
Growth inhibition of the HT29 human tumor cell line is measured as a screen for anti-cancer activity. Cells are grown in 96 well plates and exposed to the test compound for 48 hours. Compounds are tested at a single concentration, which is 10^-5 M for most compounds. The reported endpoint is percent growth (GI% or GIPRCNT), where numbers from 0 - 100% represent growth inhibition, and numbers from -100% - 0 represent cell death. For example, a value of 40 represents 60% growth inhibition. A value of 0 means no net growth occurred over the course of the experiment. A value of -40 indicates 40% of cells at the beginning of the experiment died by the end of the experiment. A value of -100 means all cells are dead at the end of the experiment.
NCI-60 Human Tumor Cell Lines Screen was performed using the standard one-dose NCI protocol, which is described in more detail at https://dtp.cancer.gov/discovery_development/nci-60/default.htm.
Compounds with GIPRCNT values below 10 were considered active. Activity score was based on GIPRCNT using the following formula: […]
Score is 0 for GIPRCNT values of 100 or above, 50 for GIPRCNT values of 0, and 100 for GIPRCNT values of -100.
As to `NC(=O)c1c(NC(=O)c2ccc(Cl)cc2)sc2c1CCC(=O)C2`, the growth is 62.5% (inactive).

On to `c1ccc(CNc2ccc3nc(CCC4CCCCC4)[nH]c3c2)cc1`, for which the growth was 13.8% (inactive).

In the case of `COc1cc(C(=O)c2c(N)ncn2-c2ccccc2)cc(OC)c1OC`, the growth is 93.7% (inactive).

As to `Nc1c(C(=O)Nc2ccccn2)sc2nc3c(cc12)C(O)CCC3` (stereo not given), the growth was 11.8% (inactive).

As to `CCN(CC)CCNC(=O)c1ccc(-c2nc3ccc4[nH]ncc4c3c3c2CCCC3)cc1`, the growth was 68.3% (inactive).

As for `COc1ccc(-c2cc(-c3ccc(OC)cc3)nc(NCCCNc3ccnc4cc(Cl)ccc34)n2)cc1`, the growth is -59.6% (active).

For the compound `CC/C=C1/C(=O)C=C[C@@H]1C/C=C\CCCC(=O)OC`, the growth is 24.8% (inactive).

On to `CCN(CC)S(=O)(=O)c1ccc(S(=O)(=O)N2CCC[C@@H](C(=O)N3CCN(C(=O)OC(C)(C)C)CC3)C2)cc1`, for which the growth was 91.5% (inactive).

Turning to `COC(=O)c1ccc2c(c1)c1c(C)c3ccncc3c(C)c1n2C`, the growth was 12.4% (inactive).

Regarding `Cc1nc2sc(C(=O)Nc3ccccc3)c(N)c2cc1C(=O)/C=C/c1ccccc1`, the growth is -63.9% (active).

On to `CCCCCSB(SCCCCC)c1ccccc1`, for which the growth is 96.4% (inactive).

As for `Cc1ccc(-c2nc(C#N)c(S(=O)(=O)NCCO)o2)cc1`, the growth was 24.2% (inactive).

For the compound `CS(=O)(=O)Cc1cnc(C2OCCO2)s1`, the growth is 91.1% (inactive).

`COc1cc(Nc2ncccc2NC(=O)c2cn(Cc3cccc(Oc4ccccc4)c3)nn2)cc(OC)c1`: the growth was 88.8% (inactive).

With `COc1ccccc1-n1c(-c2cc(O)ccc2C)cn2c3c(=O)[nH]c(=O)n(C)c3nc12`, the growth is 32% (inactive).

Consider `N#C/C(=C\c1ccc(Cl)cc1Cl)C(=O)Nc1ncc(Cc2ccc(Cl)c(Cl)c2)s1`, for which the growth is 66.3% (inactive).

On to `CNC(=O)c1c(NC(=O)c2ccc(C(C)(C)C)cc2)sc2c(CN(C)C)c(O)ccc12`, for which the growth was 0.0225% (active).

Regarding `CCOC(=O)C1CCN(c2ccc(N3C[C@@H](CNCc4ccc(C(=N)N)cc4)OC3=O)cc2)CC1`, the growth was 105% (inactive).

With `Cc1ccc(O)c(NC(=O)c2ccc(CNc3ccnc(C(F)(F)F)c3)cc2)c1`, the growth is 66.4% (inactive).

Take `O=C(O)CCCc1cnc2c3sccc3nc(SCc3c(Cl)cccc3Cl)n12`: the growth is 15.6% (inactive).

For the compound `CO[C@H](C(=O)[C@@H](O)[C@@H](C)O)[C@@H]1Cc2cc3cc(O[C@H]4C[C@@H](O[C@H]5C[C@@H](O)[C@H](O)C(C)O5)[C@H](O)C(C)O4)c(C)c(O)c3c(O)c2C(=O)[C@H]1O[C@H]1C[C@@H](O[C@H]2C[C@@H](O[C@H]3C[C@@H](OC)[C@H](O)C(C)O3)[C@@H](O)C(C)O2)C(O)(O)C(C)O1` (stereo not given in full), the growth was -0.578% (active).

Turning to `N#Cc1c(N2CCOCC2)nc(=S)[nH]c1-c1ccccc1`, the growth is 86.1% (inactive).

Consider `CC(O)c1ncc(/C=C2\SC(=S)N(Cc3ccccc3)C2=O)s1` (stereo not given), for which the growth was 59.4% (inactive).

For the compound `Cc1c2cc[nH]c(=O)c2c(C)c2c1[nH]c1ccc(OC(=O)c3ccccc3)cc12`, the growth was 34.1% (inactive).

On to `C#CCOc1cccc(-c2ncc3cc(NC(=O)CCl)ccc3n2)c1`, for which the growth is -67.6% (active).

Consider `O=S(=O)(c1ccccc1)N1CCCN(c2nc(-c3ccccc3)nc3nc(-c4ccccc4)oc23)CC1`, for which the growth is 109% (inactive).

In the case of `C/C(=N\O)C(=O)NCCCCCC(=O)Nc1ccccc1`, the growth is 104% (inactive).

Regarding `c1ccc2cc(Cn3c[n+](Cc4ccc5ccccc5c4)c4ccccc43)ccc2c1`, the growth is -80.6% (active).

`COc1ccc(C(c2cc(OC)c(OC)c(OC)c2)N2CCCC2)cc1` (stereo not given): the growth was 40.6% (inactive).

On to `CCN1C(=O)N(CC)C2C1NN=C1SCC(=O)N12` (stereo not given), for which the growth was 59.5% (inactive).

`CCN(CC)c1ccc(N2C(=O)/C(=C/c3cccs3)SC2=S)cc1`: the growth is 101% (inactive).

On to `C[C@@H](CO)[C@@H]1CC[C@]2(C(=O)N3CCN(C)CC3)CC[C@]3(C)[C@H](CC[C@@H]4[C@@]5(C)CC[C@H](O)C(C)(C)[C@@H]5CC[C@]43C)[C@@H]12`, for which the growth was 17.6% (inactive).

In the case of `CC(CN)[C@@H]1CC[C@]2(CO)CC[C@]3(C)[C@H](CC[C@@H]4[C@@]5(C)CCC(N)C(C)(C)[C@@H]5CC[C@]43C)[C@@H]12` (stereo not given in full), the growth is -85.9% (active).

Turning to `Oc1c(Cl)cc(Cl)c2ccc(Cn3cc(-c4cccc(C(F)(F)F)c4)nn3)nc12`, the growth is 89.2% (inactive).

On to `O=C(CCC(=O)c1nc2ncccc2[nH]1)NN1C(=O)CSC1c1ccc(Cl)cc1` (stereo not given), for which the growth is 95.5% (inactive).

Regarding `O=C(N/N=C/c1ccc(Cl)cc1Cl)c1ccc2nc(-c3ccc(Cl)cc3)[nH]c2c1`, the growth is 1.67% (active).

In the case of `COc1cc(/C=N/Nc2ccccc2F)cc(OC)c1OC`, the growth is 93.6% (inactive).

For the compound `O=C(NCc1ccccc1O)c1cccc2ccccc12`, the growth is 107% (inactive).

Take `O=C1c2cc3c(cc2-c2c1c1ccc(Cl)cc1c(=O)n2C[C@H](O)CO)OCO3`: the growth was 0.971% (active).

In the case of `Cn1cc(-c2nc(-c3c[nH]c4ccncc34)cs2)c2cc(Br)ccc21`, the growth was -81.9% (active).
